In PubChem BioAssay (Tox21):
Results filed as inconclusive are left out. The source holds several records for some structures; these can differ, active in one and inactive in another. Active and inactive are the calls of the source. Unless noted, calls follow the shape of the full dose curve.

Experiments:
[1] = Nuclear factor erythroid 2-related factor 2/antioxidant responsive element (Nrf2/ARE) small molecule agonists: qHTS cell viability counter screen in human keratinocytes (AID 1919968; active = well fitted curve in the direction sought with a large enough effect in the repeat runs; an effect the other way counts as inactive or inconclusive; also: nearly all actives have a fitted effect of over 55% in size)
Summary of the method: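 KeratinoSens cells (HaCaT keratinocytes stably carrying an ARE-luciferase reporter) were seeded at 1,500 cells/well and rested 5 h at 37 C/5% CO2. They were then exposed to compounds in DMSO for 23 h. Viability was read by CellTiter-Fluor fluorescence after 1 h.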

[2] = Nuclear factor erythroid 2-related factor 2/antioxidant responsive element (Nrf2/ARE) small molecule agonists: luciferase reporter gene qHTS assay in human keratinocytes (AID 1919969); also: nearly all actives have a fitted effect of over 35% in size; also: potency is read from the fitted curve at half-maximal effect
[3] = target: Gonadotropin-releasing hormone receptor (Homo sapiens) (UniProt P30968); assay: Human gonadotropin-releasing hormone receptor (GnRHR) small molecule agonists, calcium flux assay in GnRHR-HEK293 cells (AID 1920063); also: nearly all actives have a fitted effect of over 35% in size
Summary of the method: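 HEK293 cells stably expressing human GnRHR were plated 18 h at 37 °C, loaded with calcium dye 1 h at 37 °C, then given compound in agonist mode; fluorescence (Ex/Em 480/540) read kinetically for 3 min at 1 s intervals.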

[4] = target: KiSS-1 receptor (Homo sapiens) (UniProt Q969F8); assay: Human kisspeptin (KISS1R) small molecule agonists, calcium flux assay in KISS1R-HEK293 cells (AID 1920064; active = well fitted curve in the direction sought with a large enough effect in the repeat runs; an effect the other way counts as inactive or inconclusive)
Summary of the method: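 HEK293 cells stably expressing human KISS1R were plated 18 h at 37 °C, loaded with calcium dye for 1 h at 37 °C, then given compound by pin tool. Fluorescence (Ex/Em 480/540) was read kinetically for 3 min.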

[5] = G protein-coupled receptor (GPCR) small molecule agonists, calcium flux assay: HEK293 wild type cell line counter screen (AID 1920065)
Summary of the method: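 Cells were plated and cultured 18 h at 37 C/5% CO2, then loaded with calcium dye for 1 h at 37 C. Compounds in DMSO were pin-transferred in agonist mode, and fluorescence (Ex/Em 480/540) was read kinetically for 3 min at 1 s intervals.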

[6] = p53 small molecule agonists, cell-based qHTS assay with human liver microsomes (AID 1963577);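 also: p53 response element beta-lactamase reporter cells with liver microsomes plus NADPH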
Summary of the method: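 Metabolically competent format: test substances, human liver microsomes and NADPH (both 0.5 mg/mL final) incubated with p53RE-bla cells 16 h at 37 C. Beta-lactamase reporter signal then quantified by fluorescence.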

[7] = p53 small molecule agonists, cell-based qHTS assay with rat liver microsomes (AID 1963578)
Summary of the method: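 Each plate received p53RE-bla cells, then compound, then rat liver microsomes and NADPH (both 0.5 mg/mL final). Plates were held 16 h at 37 C, and beta-lactamase activity was detected with LiveBLAzer over 2 h.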

[8] = p53 small molecule agonists, cell-based qHTS assay with human liver microsomes: qHTS cell viability counter screen (AID 1963579); also: nearly all actives have a fitted effect of over 45% in size; also: potency is read from the fitted curve at half-maximal effect
Summary of the method: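 Tox21 library compounds, delivered from DMSO stocks, were tested on p53RE-bla cells together with 0.5 mg/mL human liver microsomes and 0.5 mg/mL NADPH (final) over 16 h at 37 C; CellTiter-Glo luminescence served as the cytotoxicity measure.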

[9] = p53 small molecule agonists, cell-based qHTS assay with rat liver microsomes: qHTS cell viability counter screen (AID 1963580); also: nearly all actives have a fitted effect of over 45% in size
Summary of the method: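 Viability is assessed in parallel with the p53 reporter read: HCT-116 p53RE-bla cells receive compounds plus rat microsomes and NADPH (0.5 mg/mL final apiece), incubate 16 h at 37 C, and then CellTiter-Glo luminescence is recorded.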

[10] = p53 small molecule agonists, cell-based qHTS assay: qHTS cell viability counter screen (AID 1963581); also: nearly all actives have a fitted effect of over 45% in size
Summary of the method: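 p53RE-bla HCT-116 cells were exposed to compounds for 16 h at 37 C; after the beta-lactamase FRET read in the same wells, CellTiter-Glo was added and luminescence (intracellular ATP) read after 30 min at room temperature.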

[11] = p53 small molecule agonists, cell-based qHTS assay (AID 1963582; active = well fitted activation curve with a large enough effect in the signal ratio in the repeat runs, not every such curve was filed as active; the % refers to the signal ratio)
Summary of the method: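 p53RE-bla beta-lactamase reporter cells rested 5 h at 37 C/5% CO2, then received compounds in DMSO by pin transfer and were incubated 16 h at 37 C. LiveBLAzer B/G FRET substrate was loaded for 2 h at room temperature before fluorescence reading.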

[12] = cAMP Responsive Elements (CRE) small molecule agonists, cell-based qHTS assay (AID 1963590)
Summary of the method: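 CRE-bla HEK 293T cells in DMEM with 10% dialyzed FBS, NEAA, pyruvate and 25 mM HEPES were plated 18 h at 37 C/5% CO2, then exposed to compounds in DMSO for 3 h before LiveBLAzer B/G FRET substrate addition.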

[13] = target: Beta-2 adrenergic receptor (Homo sapiens) (UniProt P07550); assay: Adrenergic beta2 receptor (ADRB2) small molecule antagonists, cell-based qHTS assay (AID 1963592); also: series mostly up to about 92 µM; nearly all actives have a fitted effect of over 50% in size
Summary of the method: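 Cells (CHO, stable ADRB2 overexpression) incubated 18-20hr at 37C; compounds added from DMSO; agonist mix (1nM isoproterenol, 100uM IBMX, 25uM Ro-20-1724) added; 0.5hr RT; d2-cAMP and anti-cAMP-cryptate added; 1hr RT; 665/615 nm read.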

[14] = target: Beta-2 adrenergic receptor (Homo sapiens) (UniProt P07550); assay: Adrenergic beta2 receptor (ADRB2) small molecule agonists, cell-based qHTS assay (AID 1963593);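 also: CHO cells stably overexpressing human ADRB2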
Summary of the method: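 CHO cells stably over-expressing ADRB2 were plated overnight at 37C, then dosed with compounds plus a stimulation mix containing 100uM IBMX and 25uM Ro-20-1724 for 0.5hr at room temperature. cAMP was measured by HTRF competition, 1hr.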

[15] = target: D(2) dopamine receptor (Homo sapiens) (UniProt P14416); assay: Dopamine D2 receptor (DRD2) small molecule agonists, cell-based qHTS assay (AID 1963594); also: nearly all actives have a fitted effect of over 35% in size
Summary of the method: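 HEK293 cells stably expressing human DRD2, pre-treated with PDE inhibitor Ro20-1724 (0.1 mM final) and compound 10 min at room temperature, then stimulated with NKH477 (200nM […]) for 30 min. cAMP read by HTRF (665/620 nm).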

[16] = target: D(2) dopamine receptor (Homo sapiens) (UniProt P14416); assay: Dopamine D2 receptor (DRD2) small molecule antagonists, cell-based qHTS assay (AID 1963595; active = well fitted inhibition curve with a large enough effect in the signal ratio in the repeat runs, with a control signal flat; the % refers to the signal ratio)
Summary of the method: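 Antagonist mode in DRD2-HEK293 cells: after compound addition with 0.1 mM Ro20-1724, cells received quinpirole (12 nM) and NKH477 (200 nM) for 30 min at room temperature; HTRF cAMP read after 1 h detection.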

[17] = target: 5-hydroxytryptamine receptor 2A (Homo sapiens) (UniProt P28223); assay: 5-hydroxytryptamine receptor 2A (HTR2A) small molecule agonists, cell-based qHTS assay (AID 1963587); also: nearly all actives have a fitted effect of over 30% in size
Summary of the method: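 CHO cells stably expressing human HTR2A, plated 18 h, loaded with calcium dye 1 h at 37 C. Agonist mode: compounds added and intracellular calcium fluorescence recorded kinetically for 2 min at 1 sec intervals.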

[18] = target: Muscarinic acetylcholine receptor M1 (Homo sapiens) (UniProt P11229); assay: Cholinergic receptor muscarinic 1 (CHRM1) small molecule antagonists, cell-based qHTS assay (AID 1963588); also: nearly all actives have a fitted effect of over 40% in size
Summary of the method: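 CHRM1-CHO calcium-flux assay, antagonist mode. Cells were seeded 18 h, dye-loaded 1 h at 37 C and given compound for 5 min at RT, then acetylcholine was added at 50nM. FDSS fluorescence was read 3 min; 15 concentrations, three runs.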

[19] = target: Muscarinic acetylcholine receptor M1 (Homo sapiens) (UniProt P11229); assay: Cholinergic receptor muscarinic 1 (CHRM1) small molecule agonists, cell-based qHTS assay (AID 1963589); also: nearly all actives have a fitted effect of over 35% in size
Summary of the method: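 CHO cells stably expressing human CHRM1, seeded 18 h at 37 C/5% CO2, dye-loaded 1 h at 37 C, then given compound in agonist mode; intracellular calcium fluorescence read kinetically at 1 s intervals. Fifteen concentrations, three independent runs.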

[20] = cAMP Responsive Elements (CRE) small molecule antagonists, cell-based qHTS assay (AID 1963591; active = well fitted inhibition curve with a large enough effect in the signal ratio in the repeat runs, not every such curve was filed as active; the % refers to the signal ratio)
Summary of the method: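 CRE-bla HEK293T cells were plated 18 h at 37 °C/5% CO2, pinned with compound in DMSO, then stimulated with NKH477 at 0.25 uM final for 3 h. LiveBLAzer B/G FRET substrate was added and plates incubated 2 h at room temperature.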
% is scaled to controls: 0 for no effect and ±100 for the full control effect.

Chain of Muscarinic acetylcholine receptor M1 (Homo sapiens) (P11229 whole entry, looked up): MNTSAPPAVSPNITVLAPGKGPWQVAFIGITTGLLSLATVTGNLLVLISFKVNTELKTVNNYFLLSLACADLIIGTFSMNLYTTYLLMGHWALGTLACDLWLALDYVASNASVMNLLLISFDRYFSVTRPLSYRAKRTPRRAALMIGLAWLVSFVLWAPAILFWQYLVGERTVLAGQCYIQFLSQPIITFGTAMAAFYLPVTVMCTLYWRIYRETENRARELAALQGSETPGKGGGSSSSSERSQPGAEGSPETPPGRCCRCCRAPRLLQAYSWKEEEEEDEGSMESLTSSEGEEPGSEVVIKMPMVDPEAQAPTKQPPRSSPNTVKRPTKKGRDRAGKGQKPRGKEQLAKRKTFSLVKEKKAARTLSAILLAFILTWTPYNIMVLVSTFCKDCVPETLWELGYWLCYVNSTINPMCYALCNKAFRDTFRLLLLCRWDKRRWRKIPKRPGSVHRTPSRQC
Chain of KiSS-1 receptor (Homo sapiens) (Q969F8 whole entry, looked up): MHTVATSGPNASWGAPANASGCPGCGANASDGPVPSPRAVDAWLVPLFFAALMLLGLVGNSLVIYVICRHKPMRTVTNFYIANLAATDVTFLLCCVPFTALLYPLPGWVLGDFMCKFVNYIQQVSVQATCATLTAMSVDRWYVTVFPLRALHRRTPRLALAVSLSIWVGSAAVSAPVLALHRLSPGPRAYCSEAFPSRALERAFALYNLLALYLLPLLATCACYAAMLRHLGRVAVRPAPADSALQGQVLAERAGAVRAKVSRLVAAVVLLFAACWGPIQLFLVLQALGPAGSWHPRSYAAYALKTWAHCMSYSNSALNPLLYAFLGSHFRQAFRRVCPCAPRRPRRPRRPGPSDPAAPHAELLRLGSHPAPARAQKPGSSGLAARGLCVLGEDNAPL
Chain of 5-hydroxytryptamine receptor 2A (Homo sapiens) (P28223 whole entry, looked up): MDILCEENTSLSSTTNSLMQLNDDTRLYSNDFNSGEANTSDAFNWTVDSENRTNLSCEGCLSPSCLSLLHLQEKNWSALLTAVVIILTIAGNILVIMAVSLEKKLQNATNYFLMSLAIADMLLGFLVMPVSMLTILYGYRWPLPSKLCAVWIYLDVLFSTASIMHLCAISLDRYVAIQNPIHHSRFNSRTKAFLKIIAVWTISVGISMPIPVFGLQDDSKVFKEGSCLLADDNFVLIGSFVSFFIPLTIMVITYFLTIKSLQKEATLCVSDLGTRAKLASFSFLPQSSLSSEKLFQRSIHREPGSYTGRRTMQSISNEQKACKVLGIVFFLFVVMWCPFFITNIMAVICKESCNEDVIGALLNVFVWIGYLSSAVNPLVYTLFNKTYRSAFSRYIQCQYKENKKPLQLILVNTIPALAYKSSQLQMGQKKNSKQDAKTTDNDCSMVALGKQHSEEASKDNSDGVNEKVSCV
Chain of D(2) dopamine receptor (Homo sapiens) (P14416 whole entry, looked up): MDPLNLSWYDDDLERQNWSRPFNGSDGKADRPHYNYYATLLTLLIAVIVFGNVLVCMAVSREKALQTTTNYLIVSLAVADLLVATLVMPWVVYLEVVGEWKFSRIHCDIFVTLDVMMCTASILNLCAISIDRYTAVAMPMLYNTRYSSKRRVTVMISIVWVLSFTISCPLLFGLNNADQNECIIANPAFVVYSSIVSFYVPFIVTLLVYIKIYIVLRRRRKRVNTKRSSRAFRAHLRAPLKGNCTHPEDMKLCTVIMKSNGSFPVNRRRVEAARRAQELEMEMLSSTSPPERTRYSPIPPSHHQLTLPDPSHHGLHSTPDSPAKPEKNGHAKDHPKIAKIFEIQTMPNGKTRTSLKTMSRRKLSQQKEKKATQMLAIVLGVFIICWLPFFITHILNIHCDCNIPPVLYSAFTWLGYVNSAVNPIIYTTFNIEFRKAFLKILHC
Chain of Gonadotropin-releasing hormone receptor (Homo sapiens) (P30968 whole entry, looked up): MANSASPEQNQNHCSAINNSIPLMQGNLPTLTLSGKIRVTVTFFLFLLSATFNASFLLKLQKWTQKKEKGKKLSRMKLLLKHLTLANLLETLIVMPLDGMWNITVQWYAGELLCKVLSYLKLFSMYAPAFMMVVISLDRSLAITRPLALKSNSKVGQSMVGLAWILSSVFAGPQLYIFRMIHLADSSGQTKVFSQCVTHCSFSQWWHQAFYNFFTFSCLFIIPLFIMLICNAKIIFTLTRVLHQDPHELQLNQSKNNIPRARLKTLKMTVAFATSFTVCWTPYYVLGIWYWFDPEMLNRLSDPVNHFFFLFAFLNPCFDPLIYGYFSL
Chain of Beta-2 adrenergic receptor (Homo sapiens) (P07550 whole entry, looked up): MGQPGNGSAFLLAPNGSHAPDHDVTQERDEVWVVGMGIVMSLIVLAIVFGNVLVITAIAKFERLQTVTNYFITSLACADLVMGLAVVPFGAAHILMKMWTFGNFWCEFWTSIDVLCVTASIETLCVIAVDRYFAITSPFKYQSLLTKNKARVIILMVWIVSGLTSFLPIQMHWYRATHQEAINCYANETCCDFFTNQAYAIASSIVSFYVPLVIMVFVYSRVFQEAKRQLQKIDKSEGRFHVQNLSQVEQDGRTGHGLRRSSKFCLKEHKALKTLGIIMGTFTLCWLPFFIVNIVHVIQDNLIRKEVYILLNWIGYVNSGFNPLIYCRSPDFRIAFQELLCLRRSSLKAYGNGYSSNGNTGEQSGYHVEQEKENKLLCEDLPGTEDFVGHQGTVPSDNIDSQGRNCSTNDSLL

C[C@]12CCC(=O)C=C1CC[C@@H]1[C@@H]2C(=O)C[C@@]2(C)[C@H]1CC[C@]2(O)C(=O)CO
inactive: Potency [1] | Potency [2] | Potency [3] | Potency [4] | Potency [5] | Potency [6] | Potency [7] | Potency [9] | Potency [10] | Potency [11] | Potency [12] | Potency [13] | Potency [14] | Potency [15]
408 nM (active) and inactive: Potency [8]

Cc1cn([C@H]2C[C@H](N=[N+]=[N-])[C@@H](CO)O2)c(=O)[nH]c1=O
inactive: Potency [1] | Potency [2] | Potency [3] | Potency [4] | Potency [5] | Potency [6] | Potency [7] | Potency [8] | Potency [9] | Potency [10] | Potency [11] | Potency [12] | Potency [13] | Potency [14] | Potency [15] | Potency [16]

Cc1ccc2c(c1)C(=O)OC2=O
inactive: Potency [1] | Potency [2] | Potency [3] | Potency [4] | Potency [5] | Potency [6] | Potency [7] | Potency [8] | Potency [9] | Potency [10] | Potency [17] | Potency [18] | Potency [19] | Potency [12] | Potency [20] | Potency [14] | Potency [16]

O=C(O)c1cn(-c2ccc(F)cc2)c2cc(N3CCNCC3)c(F)cc2c1=O
inactive: Potency [1] | Potency [2] | Potency [3] | Potency [4] | Potency [5] | Potency [6] | Potency [7] | Potency [8] | Potency [9] | Potency [10] | Potency [11] | activity change, negative = inhibition [13] 3.86% [at 19 µM] | activation [14] -25.8% [at 19 µM] | Potency [16]

CN(C)c1nc(N(C)C)nc(N(C)C)n1
inactive: Potency [1] | Potency [3] | Potency [4] | Potency [5] | Potency [6] | Potency [7] | Potency [8] | Potency [9] | Potency [10] | Potency [11] | Potency [12] | Potency [13] | activation [14] 17.3% [at 8.39 µM] | Potency [15]
3.94 µM (active) and inactive: Potency [2]

CC1(C)S[C@@H]2[C@H](NC(=O)COc3ccccc3)C(=O)N2[C@H]1C(=O)O
inactive: Potency [1] | Potency [2] | Potency [3] | Potency [4] | Potency [5] | Potency [6] | Potency [7] | Potency [8] | Potency [9] | Potency [10] | Potency [17] | Potency [18] | Potency [19] | Potency [12] | Potency [20] | Potency [13] | Potency [14] | Potency [15] | Potency [16]

OC[C@@H](O)[C@@H](O[C@@H]1O[C@H](CO)[C@H](O)[C@H](O)[C@H]1O)[C@H](O)[C@@H](O)CO
inactive: Potency [1] | Potency [2] | Potency [3] | Potency [4] | Potency [5] | Potency [6] | Potency [7] | Potency [8] | Potency [9] | Potency [10] | Potency [17] | Potency [18] | Potency [19] | Potency [12] | Potency [20] | Potency [13] | Potency [15] | Potency [16]
